# Test results: PubChem BioAssay (NCATS)
# “And” between values parts separate entries of the source, which are not always exact repeats. Identical values can stand only once. Records with an inconclusive call do not appear. Where a call stands in place of a potency, no number is given. A number with no mark means an inactive call. The source made the active and inactive calls. Calls follow the shape of the dose curve; as a rule, active = well fitted curve in the direction sought with a large enough effect; inconclusive = small, poorly fitted or top-dose-only effect, or another doubt; inactive = no such curve, though single readings can be large; an effect the other way counts as inactive or inconclusive.
# Experiments:
# [1] = P-glycoprotein substrates identified in KB-3-1 adenocarcinoma cell line, qHTS therapeutic library screen (AID 1346986); also: nearly all actives have a fitted effect of over 60% in size;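 also: potency is for cytotoxicity meaning loss of cell viability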
# Method in brief: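 Viability by CellTiter-Glo after 72 h compound exposure at 37 degree C, 5% CO2. Cytotoxic call: curve class -1.1 to -2.4, maximum response >50%, AC50 < 10 uM, compared across KB-3-1 and P-gp-overexpressing KB-8-5-11.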
# [2] = P-glycoprotein substrates identified in KB-8-5-11 adenocarcinoma cell line, qHTS therapeutic library screen (AID 1346987); also: nearly all actives have a fitted effect of over 65% in size; as to activity change, negative = cytotoxicity: series mostly up to about 44 µM
# Method in brief: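 Human cervical adenocarcinoma KB-8-5-11 cells, selected in colchicine to over-express P-gp and assayed without it, were exposed for 72 h to titrated compounds. An ATP-based luminescent viability signal gave AC50.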
# Potency is read from the fitted curve at half-maximal effect.
smiles,measurement,setting,value
Nc1ncnc2c1ncn2CCNCCCCCO,Potency,[1],inactive
same,Potency,[2],inactive
COc1cc([C@H]2c3cc(O)c(OC)cc3C[C@@H](CO[C@@H]3O[C@H](CO)[C@@H](O)[C@H](O)[C@H]3O)[C@@H]2CO)ccc1O,Potency,[1],inactive
same,Potency,[2],inactive
CC/C=C\C/C=C\C/C=C\CCCCCCCC(=O)OCC(O)COC1OC(CO)C(O)C(O)C1O (centres undefined),Potency,[1],inactive
same,Potency,[2],inactive
C[C@H](CCC(=O)O)[C@H]1CC[C@H]2[C@@H]3C[C@H](O)[C@@H]4C[C@H](O)CC[C@]4(C)[C@H]3CC[C@]12C,Potency,[1],inactive
same,Potency,[2],inactive
O=C(O)Cc1cn(C2OCC(O)C(O)C2O[C@@H]2O[C@H](CO)[C@@H](O)[C@H](O)[C@H]2O)c2ccccc12 (some centres undefined),Potency,[1],inactive
same,Potency,[2],inactive
CC(=O)O[C@@H]1[C@@H](CO)O[C@@](CO)(O[C@H]2O[C@H](COC(=O)/C=C/c3ccccc3)[C@@H](O)[C@H](O)[C@H]2O)[C@H]1O,Potency,[1],inactive
same,Potency,[2],inactive
NC(=O)[C@H](O[C@@H]1O[C@H](CO)[C@@H](O)[C@H](O)[C@H]1O)c1ccccc1,Potency,[1],inactive
same,Potency,[2],inactive
CNC(=O)c1cccc(-c2ccc3c(N4CCOC[C@@H]4C)nc(N4CCOC[C@@H]4C)nc3n2)c1,Potency,[1],920 nM (active)
same,Potency,[2],366 nM (active) and 580 nM (active)
C=CC1C(OC2OC(CO)C(O)C(O)C2O)OC=C(C(=O)OC)C1CC(=O)OCC1C(C)C(O)CC1C(CO)COC(=O)CC1C(C(=O)O)=COC(OC2OC(CO)C(O)C(O)C2O)/C1=C\C (centres undefined),outcome,[1],inactive [at 9.29 µM]
same,"activity change, negative = cytotoxicity",[2],-0.744% [at 9.29 µM]
C[C@@H]1O[C@@H](O[C@@H]2CO[C@@H](O[C@H]3CC[C@@]4(C)C(CC[C@]5(C)C4CC=C4[C@@H]6CC(C)(C)CC[C@]6(C(=O)O[C@@H]6O[C@H](CO)[C@@H](O)[C@H](O)[C@H]6O)CC[C@]45C)[C@]3(C)CO)[C@H](O)[C@H]2O[C@@H]2O[C@H](CO)[C@@H](O)[C@H](O)[C@H]2O)[C@H](O)[C@H](O)[C@H]1O (some centres undefined),outcome,[1],inactive [at 9.29 µM]
same,"activity change, negative = cytotoxicity",[2],4.08% [at 9.29 µM]
C=C1CC23CC1CCC2C12OC(=O)C(C)(CCC1O)C2C3C(=O)O (centres undefined),Potency,[1],inactive
same,Potency,[2],inactive
C=C(C)C1CCC2(C(=O)O[C@@H]3O[C@H](CO[C@@H]4O[C@H](CO)[C@@H](O)[C@H](O)[C@H]4O)[C@@H](O)[C@H](O[C@@H]4O[C@@H](C)[C@H](O)[C@@H](O)[C@H]4O)[C@H]3O)CCC3(C(=O)O)C(CCC4C5(C)CCC(O)C(C)(C)C5CCC43C)C12 (some centres undefined),outcome,[1],inactive [at 9.29 µM]
same,outcome,[2],inactive [at 9.29 µM]
CC1(c2nc3c(C(N)=O)cccc3[nH]2)CCCN1 (centres undefined),Potency,[1],inactive
same,Potency,[2],inactive
CCC(Nc1ncnc2nc[nH]c12)c1nc2cccc(F)c2c(=O)n1-c1ccccc1 (centres undefined),Potency,[1],inactive
same,Potency,[2],inactive
CCOc1ccc(NC(=S)N2CCC(C(O)(c3ccccc3)c3ccccc3)CC2)cc1,Potency,[1],inactive
same,Potency,[2],inactive
COc1c2c(c(C)c3c1C(=O)OC3)O[C@@]1(C)CCC3(C(C)(C)O)OC(=O)CC[C@]3(C)[C@H]1C2 (some centres undefined),Potency,[1],inactive
same,Potency,[2],inactive
CN[C@@H]1[C@H](O[C@H]2[C@H](O[C@@H]3[C@@H](O)[C@H](O)[C@@H](N=C(N)N)[C@H](O)[C@H]3N=C(N)N)O[C@@H](C)[C@]2(O)C=O)O[C@@H](CO)[C@H](O)[C@H]1O,Potency,[1],inactive
same,Potency,[2],inactive
O=C(Nc1ccn[nH]1)c1c(F)cccc1F,Potency,[1],inactive
same,Potency,[2],inactive
Cc1ccc(-c2ccc3c(ccc4sc5c(c43)NC[C@@H](C)NC5=O)n2)cn1,Potency,[1],inactive
same,Potency,[2],inactive
CC#CC(=O)N1CCC[C@H]1c1nc(-c2ccc(C(=O)Nc3ccccn3)cc2)c2c(N)nccn12,Potency,[1],inactive
same,Potency,[2],inactive
CC(C)S(=O)(=O)N[C@H]1CCOC[C@@H]1c1ccc(-c2ccc(C#N)s2)cc1,Potency,[1],inactive
same,Potency,[2],inactive
O=C(CN1C(=O)C2(CCCC2)NCC1c1cc(F)cc(F)c1)Nc1ccc2c(c1)CC1(C2)C(=O)Nc2ncccc21 (centres undefined),Potency,[1],inactive
same,Potency,[2],inactive
C=C1C(O)C[C@@H]2C(C(=O)O)=CO[C@@H](O[C@@H]3O[C@H](CO)[C@@H](O)[C@H](O)[C@H]3OC(=O)c3ccc(O)cc3)[C@H]12 (some centres undefined),Potency,[1],inactive
same,Potency,[2],inactive
CC1(C)CC[C@]2(C(=O)O[C@@H]3O[C@H](CO)[C@@H](O)[C@H](O)[C@H]3O)CC[C@]3(C)C(=CCC4[C@@]5(C)C[C@@H](O)[C@H](O)C(C)(C)C5[C@H](O)C[C@]43C)[C@@H]2[C@@H]1O (some centres undefined),Potency,[1],inactive
same,Potency,[2],inactive
CC(C)=CC/C=C(\C)[C@H]1CC[C@]2(C)[C@@H]1[C@H](O)C[C@@H]1[C@@]3(C)CC[C@H](O)C(C)(C)[C@@H]3[C@@H](O[C@@H]3O[C@H](CO)[C@@H](O)[C@H](O)[C@H]3O)C[C@]12C,Potency,[1],inactive
same,Potency,[2],inactive
[N-]=[N+]=N[C@]1(CO)O[C@@H](n2ccc(=O)[nH]c2=O)[C@@H](O)[C@@H]1O,Potency,[1],inactive
same,Potency,[2],inactive
CC(=O)O[C@]1(C(C)=O)CC[C@H]2[C@@H]3C[C@H](C)C4=CC(=O)C=C[C@]4(C)[C@@]3(F)[C@@H](O)C[C@@]21C,Potency,[1],inactive
same,Potency,[2],inactive
C=C(C(=O)O)C1CC2=C(C)CCCC2(C)C[C@@H]1O (some centres undefined),Potency,[1],inactive
same,Potency,[2],inactive
Cc1cc(=O)oc2c(C=O)c(O)ccc12,Potency,[1],inactive
same,Potency,[2],inactive
CC(C)=CCC/C(C)=C/CO[C@@H]1O[C@H](CO)[C@@H](OC(=O)/C=C/c2ccc(O)cc2)[C@H](O[C@@H]2O[C@@H](C)[C@H](O)[C@@H](O)[C@H]2O)[C@H]1O,Potency,[1],inactive
same,Potency,[2],inactive
COc1cc(C(=O)O)ccc1OC1OC(CO)C(O)C(O)C1O (centres undefined),Potency,[1],inactive
same,Potency,[2],inactive
COc1ccc(CN2C(=O)C(=O)c3cc(S(=O)(=O)N4CCC[C@H]4COc4cccnc4)ccc32)cc1,Potency,[1],inactive
same,Potency,[2],inactive
CC1(C)CC2C=C(C(=O)O)C3COC(=O)C(O)(CO)C23C1 (centres undefined),Potency,[1],inactive
same,Potency,[2],inactive
COc1cc(O)cc(/C=C/c2ccc(O[C@@H]3O[C@H](CO)[C@@H](O)[C@H](O)[C@H]3O)cc2)c1,Potency,[1],inactive
same,Potency,[2],inactive
COC(=O)c1cc(OC)cc(OC)c1C(=O)c1c(OC)cc2c(c1O)C1CCCC(C)(O2)O1 (centres undefined),Potency,[1],inactive
same,Potency,[2],inactive
CC1(O)CCCC2(C)C1CCC13CC(CO)C(CCC12)C3 (centres undefined),Potency,[1],inactive
same,Potency,[2],inactive
CC(=O)O[C@H]1CC[C@@]2(C)C(CC[C@@H](C)[C@]23Cc2c(O)cc4c(c2O3)CN([C@@H](CCC(=O)O)C(=O)O)C4=O)C1(C)C (some centres undefined),Potency,[1],inactive
same,Potency,[2],inactive
OC[C@H]1O[C@@H](OC[C@H]2O[C@@H](OC/C=C/c3ccccc3)[C@H](O)[C@@H](O)[C@@H]2O)[C@@H](O)[C@@H]1O,Potency,[1],inactive
same,Potency,[2],inactive
CC1=CCC(C(C)(C)O[C@@H]2O[C@H](CO[C@@H]3O[C@@H](C)[C@H](O)[C@@H](O)[C@H]3O)[C@@H](O)[C@H](O)[C@H]2O)CC1 (some centres undefined),Potency,[1],inactive
same,Potency,[2],inactive
C=C[C@@]12COC(=O)C(=C)C1[C@@H](O)[C@H](C(=C)C(=O)OC)[C@@H](OC(=O)C(=C)CO)C2 (some centres undefined),Potency,[1],inactive
same,Potency,[2],inactive
CC(C)(C)NS(=O)(=O)c1cncc(-c2cc(F)c3nc(N)nn3c2)c1,Potency,[1],inactive
same,Potency,[2],inactive
Cc1ccc(Cc2c(C)nc3nc(SCC(=O)NCCN4CCNCC4)nn3c2C)cc1,Potency,[1],inactive
same,Potency,[2],inactive
Cn1c2ccc(F)cc2c2c(C(=O)N3CCCC3)cn(-c3ccccc3)c(=O)c21,Potency,[1],inactive
same,Potency,[2],inactive
COc1cc(N2CCOCC2)ccc1Nc1ncc(Cl)c(Nc2ccccc2NS(C)(=O)=O)n1,Potency,[1],2060 nM (active)
same,Potency,[2],1.64 µM (active)
CC1=C(C(=O)OCc2ccccc2)C(c2ccc(-c3ccccc3)cc2)NC(=O)N1CCCCCC(=O)O (centres undefined),Potency,[1],inactive
same,Potency,[2],inactive
CC(=O)O[C@H]1[C@H](O[C@H]2[C@@H]3C=CO[C@@H](O[C@@H]4O[C@H](CO)[C@@H](O)[C@H](O)[C@H]4O)[C@@H]3[C@@]3(CO)O[C@@H]23)O[C@@H](C)[C@H](OC(=O)/C=C/c2ccccc2)[C@H]1OC(=O)/C=C/c1ccccc1,outcome,[1],inactive [at 9.29 µM]
same,outcome,[2],inactive [at 9.29 µM]
COc1cc(Nc2nc3ccccc3nc2NS(=O)(=O)c2ccc(NC(=O)c3ccc(OC)c(C)c3)cc2)cc(OC)c1,Potency,[1],inactive
same,Potency,[2],inactive
CC(=O)OC1CC2C3(C)CCC(OC(=O)CC(=O)O)C(C)(C)C3CCC2(C)C2(C)CCC(C3(C)CCC(=O)O3)C12 (centres undefined),Potency,[1],inactive
same,Potency,[2],inactive
COc1ccc(C(O)C(C)OC2OC(CO)C(O)C(O)C2O)cc1 (centres undefined),Potency,[1],inactive
same,Potency,[2],inactive
C=CC(C)(C)c1[nH]c2cc3c(cc2c1CC1NC(=O)C2=CCCN2C1=O)C=CC(C)(C)O3 (centres undefined),Potency,[1],inactive
same,Potency,[2],inactive
O=C1OCc2cc3cccc(O[C@@H]4O[C@H](CO)[C@@H](O)[C@H](O)[C@H]4O)c3c(O)c21,Potency,[1],inactive
same,Potency,[2],inactive
CC(C)=C/C=C\[C@H](C)[C@H]1CC[C@]2(C)C[C@@H]3C(C)=CC(=O)C3/C(CO)=C\C[C@@H]12 (some centres undefined),Potency,[1],inactive
same,Potency,[2],inactive
C/C(=C\CCC1(C)C2CCC(C2)C1(C)O)C(=O)O (centres undefined),Potency,[1],inactive
same,Potency,[2],inactive
CC(C)=CCC[C@](C)(O)[C@H]1CC[C@]2(C)[C@@H]1[C@H](O)CC1[C@@]3(C)CC[C@H](O)C(C)(C)C3[C@@H](O[C@@H]3O[C@H](CO)[C@@H](O)[C@H](O)[C@H]3O[C@@H]3OC[C@@H](O)[C@H](O)[C@H]3O)C[C@]12C (some centres undefined),Potency,[1],inactive
same,Potency,[2],inactive
C/C(=C\CCC(C)CCO)C(=O)O[C@@H]1[C@@H](O)[C@H](OC2OC=C(C(=O)O)C3CCC(C)(O)C23)O[C@H](CO)[C@H]1O (some centres undefined),Potency,[1],inactive
same,Potency,[2],inactive
COc1cc2ncnc(Nc3cccc(Cl)c3F)c2cc1OC(=O)N1CCN(C)C[C@H]1C,Potency,[1],inactive
same,Potency,[2],inactive
CNC12CC3C[C@@](C)(C1)C[C@](C)(C3)C2,Potency,[1],inactive
same,Potency,[2],inactive
